Assay outcomes from PubChem BioAssay.
Pf apPOL block: Pf-apPOL DNA polymerase inhibition. actives 0.25% (n = 210,000). inhibition, % at 10 µM. Recombinant Pf-apPOL, molecular beacon fluorescence, 1.5 h
mHTT CaM bind: mHTT-calmodulin interaction abrogation | actives 3.6% (n = 190,000) | inhibition, % at 15 µM | AlphaScreen His-mHTT/GST-CaM binding, luminescence | P42858;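 note: 0% = both proteins with DMSO and 100% = one protein alone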
* hit, by the source's call; . = no result shown. This is one part of a sample in which hits are shown more often than they occur. Cut-off read from the data, not from the text of the source: active = inhibition above about 50%; inactive = the rest.

SMILES | Pf apPOL block | mHTT CaM bind
COc1cccc(C2C=C(c3ccc(Cl)cc3)Nc3ncnn32)c1OC (configuration not stated) | -5 | 58*
CCN(CCNC(=O)CN1N=C(c2ccc(Cl)cc2)CCC1=O)c1ccccc1 | -10 | 65*
COc1ccc(C)cc1NC(=O)CCC1CCCN(c2cc(NC3CC3)ncn2)C1 (configuration not stated) | -8 | 10
CC(C)S(=O)(=O)c1cccc(-c2nnc(NC(=O)c3ccc4c(c3)CCCC4)o2)c1 | -18 | 51*
CCOc1cc(/C=C2\C(=O)ON=C2C)ccc1OCc1ccccc1 | 2 | 15
COc1ccccc1C1N(c2cc(Cl)ccc2OC)C(=O)C2CCCN21 (configuration not stated) | -2 | 1
O=C(c1ccco1)N1CCCC2(C1)Nc1ccccc1NC2=NCc1ccccc1 (configuration not stated) | -5 | 84*
Cc1cc(C)n(CC(C)C(=O)Nc2ccc(Br)cc2)n1 (configuration not stated) | -19 | -10
COc1ccccc1C(=O)N1CCN(c2cc(C)ccc2F)C(=O)C1C (configuration not stated) | 0 | -1
COc1ccc(C(=O)N2CCC(CCOc3ccccc3)CC2)c(C)c1 | -7 | 60*
CC(C)(C)c1c(C(=O)NN)nnn1-c1nonc1N | . | -10
CCOC(=O)c1cnc2nc(C)ccc2c1Nc1cc(F)ccc1Cl | 0 | 42
Cc1ccc(N2CC(C(=O)Nc3nc4ccccc4s3)CC2=O)cc1Cl (configuration not stated) | -1 | 55*
COc1ccc(-n2nc(C(=O)Nc3ccc(C(C)C)cc3)c3ccccc3c2=O)c(OC)c1 | -9 | 17
CCSC1=N/C(=C/c2ccc(N(CC)CC)cc2OC)C(=O)S1 | -47 | 84*
CC(C)(C)C1CCc2onc(C(=O)Nc3ccc(F)cc3F)c2C1 (configuration not stated) | -8 | -4
CC1(C)CC(=O)C2=C(C1)Nc1nc(-c3ccccc3)nn1C2c1ccccc1 (configuration not stated) | -2 | 43
O=C(O)C1CSC(c2ccc(Cl)c(Cl)c2)N1 (configuration not stated) | 4 | 2
O=C(c1ccc(Cl)c(Cl)c1)N1CCC(=O)N([C@H](COCc2ccccc2)Cc2ccccc2)CC1 | -4 | 100*
Nc1c(N)c(N)c(N)c(N)c1N | . | 64*
CC1CC(C)CN(Cc2c(O)ccc3c2OC(=Cc2ccncc2)C3=O)C1 (configuration not stated) | -8 | 4
CC1C(=O)N(Cc2cn(Cc3ccco3)nn2)CCS(=O)(=O)N1Cc1ccc(-c2ccccc2)cc1 (configuration not stated) | -1 | 63*
Cc1sc(C(=O)N2CCCC2)c2ncnc(NCc3ccc(F)cc3Cl)c12 | -3 | 8
O=c1c2scc(-c3ccc(F)cc3)c2ncn1Cc1ccc(F)cc1 | 0 | -3
Cc1ccc(C2=NC(=O)/C(=C/c3sccc3C)S2)cc1 | 4 | 53*
SMILES | Pf apPOL block | mHTT CaM bind
Cc1cc(C)cc(NCc2cc3c(cc2[N+](=O)[O-])OCO3)c1 | -6 | 68*
O=C(NCc1ccccc1)c1ccc2c(c1)NC(=O)C1CCCN21 (configuration not stated) | -5 | 15
COC(=O)c1cnc2nc(C)ccc2c1Nc1ccc(F)c(Cl)c1 | -5 | 0
CSc1cccc(NC(=O)Cn2ccc3c(=O)[nH]ccc32)c1 | 19 | 1
CCCCCCCCCCCCCCOS(=O)(=O)c1cc(OC)ccc1OC | -10 | .
O=C(CCNS(=O)(=O)c1ccc(Cl)cc1)NCc1ccc(F)cc1Cl | -15 | -7
O=C(c1ccccc1F)N1CCN(C2=NN=C(c3ccccc3)CS2)CC1 | -7 | 92*
O=C(NCc1cccnc1)c1ccn2c(-c3cccc(Cl)c3)nnc2c1 | 0 | 2
CN(C)c1ccc(/C=C/c2cc[n+](C)c3ccccc23)cc1 | 3 | 80*
CCOc1ccc(N=c2scc(-c3ccc(F)cc3)n2CCCO)cc1 | -7 | 31
Cc1cccc(NC(=O)CSc2cn(CCNC(=O)c3c(F)cccc3F)c3ccccc23)c1 | -1 | 22
CCCN(C)c1ccc2ncc(=O)n(C)c2n1 | -27 | -6
OC(CNCCc1ccccc1)c1ccccc1 (configuration not stated) | -6 | -2
